Assay results as given in the supplement of paper PMC11732987, “Enantioselective OTUD7B fragment discovery through chemoproteomics screening and high-throughput optimisation” (Communications Chemistry, 2025).

What was measured:
Experiment in all cases: log2 ratio of Biotin-Ahx-Ub-VS probe labelling (fragment/DMSO); higher = less target engagement (more negative = stronger competition), active = hit call of the paper (q ≤ 0.05, log2 ratio ≤ -1)
Conditions in all cases: compound concentration: 200 uM; treatment time: 3 h
[1] = molecular target: T1, USP19 (UniProt O94966)
T1 sequence (whole entry): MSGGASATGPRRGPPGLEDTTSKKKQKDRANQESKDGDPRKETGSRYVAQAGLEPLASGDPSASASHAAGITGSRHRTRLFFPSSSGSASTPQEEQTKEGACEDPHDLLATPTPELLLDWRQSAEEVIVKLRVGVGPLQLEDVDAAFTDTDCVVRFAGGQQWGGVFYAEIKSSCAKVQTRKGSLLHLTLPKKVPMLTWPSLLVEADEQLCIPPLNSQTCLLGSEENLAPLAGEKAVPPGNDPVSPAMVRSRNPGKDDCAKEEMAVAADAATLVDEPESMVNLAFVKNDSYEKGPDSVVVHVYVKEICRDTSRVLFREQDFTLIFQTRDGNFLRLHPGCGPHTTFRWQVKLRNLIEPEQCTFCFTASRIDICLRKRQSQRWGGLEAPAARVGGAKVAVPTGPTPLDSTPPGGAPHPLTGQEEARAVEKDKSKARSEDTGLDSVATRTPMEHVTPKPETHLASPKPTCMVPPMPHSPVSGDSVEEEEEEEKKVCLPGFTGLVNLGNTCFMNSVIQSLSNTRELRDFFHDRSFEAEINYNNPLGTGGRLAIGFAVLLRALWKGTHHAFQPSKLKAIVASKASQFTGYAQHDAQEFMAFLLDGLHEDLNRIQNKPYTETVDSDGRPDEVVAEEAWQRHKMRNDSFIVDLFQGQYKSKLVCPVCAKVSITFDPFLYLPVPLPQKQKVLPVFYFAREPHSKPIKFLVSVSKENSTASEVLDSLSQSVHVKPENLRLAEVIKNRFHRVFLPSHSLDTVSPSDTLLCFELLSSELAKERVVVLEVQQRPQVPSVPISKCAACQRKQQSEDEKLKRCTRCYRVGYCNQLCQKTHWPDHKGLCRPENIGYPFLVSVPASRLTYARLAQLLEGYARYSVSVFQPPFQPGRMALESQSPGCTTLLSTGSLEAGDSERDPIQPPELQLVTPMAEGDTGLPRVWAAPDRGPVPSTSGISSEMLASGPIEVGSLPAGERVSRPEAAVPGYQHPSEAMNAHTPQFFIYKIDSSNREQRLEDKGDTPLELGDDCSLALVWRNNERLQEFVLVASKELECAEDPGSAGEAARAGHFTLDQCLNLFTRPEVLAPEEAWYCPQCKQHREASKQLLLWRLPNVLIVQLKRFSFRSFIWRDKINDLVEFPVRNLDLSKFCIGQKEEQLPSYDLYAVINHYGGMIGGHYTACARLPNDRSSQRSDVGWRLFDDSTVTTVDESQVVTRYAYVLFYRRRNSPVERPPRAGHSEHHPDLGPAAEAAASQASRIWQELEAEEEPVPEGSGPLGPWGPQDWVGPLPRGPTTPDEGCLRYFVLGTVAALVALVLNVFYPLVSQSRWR
In short: (§1)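 HEK293T lysate in Tris/CHAPS/IGEPAL buffer with protease inhibitors (495 µg per sample) was given fragment at 200 µM or vehicle for 3 h, in triplicate. It then received Biotin-Ahx-Ub-VS at 0.5 µM final for 1 h. Labelled DUBs were NeutrAvidin-enriched, digested with LysC and trypsin, and run by diaPASEF LC-MS/MS. Values are average log2 fragment/vehicle ratios by unpaired t-test on global-median-normalised Spectronaut quantities of proteins with ≥2 unique peptides.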

[2] = molecular target: USP24 (UniProt Q9UPU5)
Sequence of USP24 (Q9UPU5 whole entry): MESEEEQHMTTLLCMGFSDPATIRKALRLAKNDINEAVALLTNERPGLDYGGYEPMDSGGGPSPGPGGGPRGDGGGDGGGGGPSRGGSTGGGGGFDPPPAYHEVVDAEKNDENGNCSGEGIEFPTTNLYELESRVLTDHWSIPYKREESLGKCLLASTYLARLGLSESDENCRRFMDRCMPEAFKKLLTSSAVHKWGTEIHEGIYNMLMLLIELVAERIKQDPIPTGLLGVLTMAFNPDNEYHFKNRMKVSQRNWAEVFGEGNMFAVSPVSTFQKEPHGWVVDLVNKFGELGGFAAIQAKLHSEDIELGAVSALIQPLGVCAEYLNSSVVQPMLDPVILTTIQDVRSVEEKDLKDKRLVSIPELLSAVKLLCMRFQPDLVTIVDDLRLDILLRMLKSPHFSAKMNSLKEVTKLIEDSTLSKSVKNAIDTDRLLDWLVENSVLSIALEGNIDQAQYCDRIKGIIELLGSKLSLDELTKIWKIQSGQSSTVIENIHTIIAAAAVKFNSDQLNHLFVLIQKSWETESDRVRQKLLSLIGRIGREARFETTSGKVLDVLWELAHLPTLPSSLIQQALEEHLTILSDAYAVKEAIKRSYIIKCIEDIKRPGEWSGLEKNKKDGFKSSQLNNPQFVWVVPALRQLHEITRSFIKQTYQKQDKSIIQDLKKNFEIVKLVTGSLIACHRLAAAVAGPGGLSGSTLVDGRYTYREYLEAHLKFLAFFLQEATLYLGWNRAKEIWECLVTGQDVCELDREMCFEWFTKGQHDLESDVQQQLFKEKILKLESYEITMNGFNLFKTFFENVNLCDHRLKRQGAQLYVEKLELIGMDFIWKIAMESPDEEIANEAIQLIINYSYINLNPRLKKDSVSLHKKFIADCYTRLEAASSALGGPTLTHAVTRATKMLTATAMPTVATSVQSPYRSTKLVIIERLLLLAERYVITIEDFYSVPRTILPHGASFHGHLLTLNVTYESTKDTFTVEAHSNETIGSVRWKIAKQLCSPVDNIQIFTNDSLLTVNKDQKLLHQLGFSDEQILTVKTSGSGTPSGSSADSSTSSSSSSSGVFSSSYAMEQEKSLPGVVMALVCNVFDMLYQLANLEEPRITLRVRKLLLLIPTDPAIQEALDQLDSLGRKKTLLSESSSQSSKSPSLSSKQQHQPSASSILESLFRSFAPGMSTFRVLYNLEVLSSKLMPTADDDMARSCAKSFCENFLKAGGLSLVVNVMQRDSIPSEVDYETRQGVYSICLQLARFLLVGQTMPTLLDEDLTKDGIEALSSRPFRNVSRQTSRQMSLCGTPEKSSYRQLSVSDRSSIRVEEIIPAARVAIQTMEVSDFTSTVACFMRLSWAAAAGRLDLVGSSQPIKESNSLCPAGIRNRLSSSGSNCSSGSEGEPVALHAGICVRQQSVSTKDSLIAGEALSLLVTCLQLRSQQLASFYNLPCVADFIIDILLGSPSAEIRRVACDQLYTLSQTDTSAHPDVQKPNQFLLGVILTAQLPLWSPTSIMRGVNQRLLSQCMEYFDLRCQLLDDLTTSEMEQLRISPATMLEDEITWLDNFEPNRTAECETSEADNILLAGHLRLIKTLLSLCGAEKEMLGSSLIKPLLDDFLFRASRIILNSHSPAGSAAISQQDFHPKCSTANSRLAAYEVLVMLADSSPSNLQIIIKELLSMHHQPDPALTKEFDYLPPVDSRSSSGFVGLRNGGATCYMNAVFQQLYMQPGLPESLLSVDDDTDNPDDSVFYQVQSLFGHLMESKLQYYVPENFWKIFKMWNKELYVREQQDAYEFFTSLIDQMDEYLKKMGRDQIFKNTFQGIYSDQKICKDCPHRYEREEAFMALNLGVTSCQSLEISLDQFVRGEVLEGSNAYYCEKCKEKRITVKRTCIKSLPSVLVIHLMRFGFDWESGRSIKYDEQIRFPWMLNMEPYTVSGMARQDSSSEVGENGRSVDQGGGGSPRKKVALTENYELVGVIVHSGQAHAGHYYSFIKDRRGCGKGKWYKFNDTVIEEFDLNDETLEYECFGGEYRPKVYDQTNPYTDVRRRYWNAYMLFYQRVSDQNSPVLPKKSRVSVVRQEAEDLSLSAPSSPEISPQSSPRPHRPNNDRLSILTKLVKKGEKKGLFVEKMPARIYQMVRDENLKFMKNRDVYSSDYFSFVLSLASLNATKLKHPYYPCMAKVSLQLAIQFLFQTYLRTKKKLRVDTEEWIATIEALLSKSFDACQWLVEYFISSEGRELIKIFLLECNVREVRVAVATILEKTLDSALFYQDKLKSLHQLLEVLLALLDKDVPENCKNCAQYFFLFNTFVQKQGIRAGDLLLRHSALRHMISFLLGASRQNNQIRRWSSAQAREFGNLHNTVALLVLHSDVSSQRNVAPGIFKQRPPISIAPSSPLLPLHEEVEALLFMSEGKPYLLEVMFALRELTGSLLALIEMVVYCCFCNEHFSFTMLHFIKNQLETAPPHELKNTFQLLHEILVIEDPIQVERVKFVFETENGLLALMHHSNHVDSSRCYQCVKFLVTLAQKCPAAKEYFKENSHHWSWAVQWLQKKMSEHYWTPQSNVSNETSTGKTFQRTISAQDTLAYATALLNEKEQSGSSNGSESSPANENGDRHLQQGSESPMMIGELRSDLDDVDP
In short: as §1

[3] = molecular target: T2, USP25 (UniProt Q9UHP3)
T2 sequence (whole entry): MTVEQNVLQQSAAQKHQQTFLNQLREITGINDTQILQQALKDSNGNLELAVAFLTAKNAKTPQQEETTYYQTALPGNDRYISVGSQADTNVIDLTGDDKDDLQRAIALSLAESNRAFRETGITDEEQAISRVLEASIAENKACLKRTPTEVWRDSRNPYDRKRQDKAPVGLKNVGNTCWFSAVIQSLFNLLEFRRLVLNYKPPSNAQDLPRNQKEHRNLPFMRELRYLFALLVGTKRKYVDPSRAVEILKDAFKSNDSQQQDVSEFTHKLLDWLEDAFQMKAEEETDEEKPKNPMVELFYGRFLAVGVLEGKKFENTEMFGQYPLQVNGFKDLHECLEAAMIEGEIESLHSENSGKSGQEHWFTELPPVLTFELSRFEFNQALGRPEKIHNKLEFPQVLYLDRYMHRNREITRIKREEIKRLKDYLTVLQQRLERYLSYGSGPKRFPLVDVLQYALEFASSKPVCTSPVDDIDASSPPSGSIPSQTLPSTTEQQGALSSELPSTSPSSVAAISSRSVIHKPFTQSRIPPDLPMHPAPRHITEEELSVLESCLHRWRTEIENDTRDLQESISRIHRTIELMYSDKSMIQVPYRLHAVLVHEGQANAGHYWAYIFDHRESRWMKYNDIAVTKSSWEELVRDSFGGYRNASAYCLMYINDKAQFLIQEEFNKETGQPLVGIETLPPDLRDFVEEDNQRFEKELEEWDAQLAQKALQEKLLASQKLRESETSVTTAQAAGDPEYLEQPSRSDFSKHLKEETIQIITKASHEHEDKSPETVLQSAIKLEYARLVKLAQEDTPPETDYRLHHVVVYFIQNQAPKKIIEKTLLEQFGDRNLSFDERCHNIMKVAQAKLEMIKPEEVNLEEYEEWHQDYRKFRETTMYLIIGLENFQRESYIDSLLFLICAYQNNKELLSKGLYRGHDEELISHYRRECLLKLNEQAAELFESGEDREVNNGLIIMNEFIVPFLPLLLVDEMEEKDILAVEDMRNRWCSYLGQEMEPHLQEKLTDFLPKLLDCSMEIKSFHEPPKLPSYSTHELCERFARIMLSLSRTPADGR
In short: as §1

[4] = molecular target: T3, USP28 (UniProt Q96RU2)
T3 sequence (whole entry): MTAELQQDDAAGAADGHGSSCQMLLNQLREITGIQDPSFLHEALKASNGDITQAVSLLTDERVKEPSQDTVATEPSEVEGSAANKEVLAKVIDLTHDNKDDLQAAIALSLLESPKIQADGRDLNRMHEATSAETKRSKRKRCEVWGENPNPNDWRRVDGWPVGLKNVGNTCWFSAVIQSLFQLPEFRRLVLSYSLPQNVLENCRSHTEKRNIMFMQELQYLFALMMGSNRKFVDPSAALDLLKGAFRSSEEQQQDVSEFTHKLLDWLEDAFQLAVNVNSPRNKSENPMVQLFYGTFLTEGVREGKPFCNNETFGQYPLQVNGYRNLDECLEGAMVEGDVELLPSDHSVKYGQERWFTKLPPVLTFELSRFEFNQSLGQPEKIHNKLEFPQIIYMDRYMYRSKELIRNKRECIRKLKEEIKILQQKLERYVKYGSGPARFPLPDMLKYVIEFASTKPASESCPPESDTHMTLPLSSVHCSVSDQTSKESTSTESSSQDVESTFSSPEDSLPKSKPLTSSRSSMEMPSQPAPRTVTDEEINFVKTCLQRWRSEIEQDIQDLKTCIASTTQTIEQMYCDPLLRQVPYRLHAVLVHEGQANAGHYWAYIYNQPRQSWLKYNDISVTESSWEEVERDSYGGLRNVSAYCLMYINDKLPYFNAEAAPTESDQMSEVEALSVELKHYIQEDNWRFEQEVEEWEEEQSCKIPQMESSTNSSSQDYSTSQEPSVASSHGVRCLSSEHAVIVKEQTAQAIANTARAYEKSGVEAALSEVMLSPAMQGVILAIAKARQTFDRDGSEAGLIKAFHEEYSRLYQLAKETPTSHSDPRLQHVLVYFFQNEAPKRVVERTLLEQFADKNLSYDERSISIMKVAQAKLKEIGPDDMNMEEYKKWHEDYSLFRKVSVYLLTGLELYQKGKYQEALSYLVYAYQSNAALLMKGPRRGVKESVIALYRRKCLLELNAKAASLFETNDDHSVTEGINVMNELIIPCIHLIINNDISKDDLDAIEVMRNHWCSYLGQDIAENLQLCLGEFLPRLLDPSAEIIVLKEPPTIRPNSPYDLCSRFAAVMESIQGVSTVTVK
In short: as §1

Measured: log2 ratio of Biotin-Ahx-Ub-VS probe labelling

O=C(CCl)NCc1ccc(Cl)cc1
inactive: [1] -0.0819 | [2] -0.0304 | [3] -0.395 | [4] -0.414
